The nature of test [1]: NCI Yeast Anticancer Drug Screen. Data for the rad50 strain (AID 155).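 Note: 0% = growth of vehicle-only cultures of the same strain.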 As to conditions: S. cerevisiae rad50 strain growth inhibition, stronger effect = higher value. Summed up:
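Compounds were tested on a yeast strain with an engineered DNA damage repair alteration; the reported value is growth inhibition normalised to vehicle treatment.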

The nature of test [2]: NCI Yeast Anticancer Drug Screen. Data for the mec2-1 strain (AID 157). As to conditions: S. cerevisiae mec2-1 strain, stronger effect = higher value. Summed up:
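Vehicle-treated cultures served as reference for growth inhibition of compound-exposed mec2-1 yeast.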

A short description of test [3]: NCI Yeast Anticancer Drug Screen. Data for the sgs1 mgt1 strain (AID 161).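 Note: 0% = growth of cultures given vehicle only.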 The settings on record: S. cerevisiae sgs1 mgt1 strain, stronger effect = higher value. The method, boiled down: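 Test agents were incubated with a DNA-repair-mutant yeast strain. Growth was then read and compared against vehicle-treated controls.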
Test [4] in a line: NCI Yeast Anticancer Drug Screen. Data for the cln2 rad14 strain (AID 165).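 Note: 0% = growth equal to vehicle treated cultures.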 The settings on record: S. cerevisiae cln2 rad14 strain, stronger effect = higher value. Summed up: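 Each compound was tested on cln2 rad14 yeast. Inhibition of growth was calculated against vehicle-exposed controls.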
A short description of test [5]: NCI Yeast Anticancer Drug Screen. Data for the bub3 strain (AID 167). As to conditions: S. cerevisiae bub3 mutant strain, stronger effect = higher value. Summed up:
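Growth of a checkpoint-deficient yeast mutant is measured after compound exposure. Values represent inhibition relative to vehicle.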

Test [6] in a line: NCI Yeast Anticancer Drug Screen. Data for the mlh1 rad18 strain (AID 175). The settings on record: S. cerevisiae mlh1 rad18 strain growth inhibition, stronger effect = higher value. Summed up: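 Vehicle-treated cultures served as the reference for growth inhibition in a yeast strain carrying DNA damage repair alterations exposed to each compound.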
Setting [7] is: at 5.0 µM (retest, dose inferred, filed as 0.5).
Setting [8] is: at 50.0 µM (retest, dose inferred, filed as 5.0).

Where “and” joins values, the source holds several entries; their conditions need not be identical. Identical values can stand only once. About 79,000 compounds went through this panel and 15% of them were active in at least one assay; those are over-represented in the sample as a whole. The source holds several records for some structures; these can differ, active in one and inactive in another. Calls of active or inactive are those of the source. Cut-off read from the data, not from the text of the source: active = growth inhibition above about 70%; inactive = the rest.

Among the data in PubChem BioAssay (NCI) are growth inhibition values, retold here.

Take `CCCn1cnc2c(SCc3ccc(Cl)cc3)nc(N)nc21`: the growth inhibition was -7% (inactive) in test [1] (setting [7]); 21% (inactive) in test [1] (setting [8]); 96.9% (active) in test [1] (at 50.0 µM); -5% (inactive) in test [2] (setting [7]); -10% (inactive) in test [2] (setting [8]); 97.5% (active) in test [2] (at 50.0 µM). Also, the growth inhibition in test [3] (setting [7]) was -3% (inactive); in test [3] (setting [8]), 16% (inactive); in test [3] (at 50.0 µM), 96.2% (active); in test [4] (setting [7]), -32% (inactive); in test [4] (setting [8]), -64% (inactive); in test [4] (at 50.0 µM) it was 92.8% (active). Moreover, the growth inhibition in test [5] (setting [7]) is -20% (inactive); in test [5] (setting [8]), 7% (inactive); in test [5] (at 50.0 µM), 97% (active); in test [6] (setting [7]), -6% (inactive); in test [6] (setting [8]), 36% (inactive); in test [6] (at 50.0 µM), 98% (active).

As to `O=C(O)CCN1c2ccccc2Sc2ccccc21`, the growth inhibition in test [1] (setting [7]) was 1% (inactive) and -19% (inactive); in test [1] (setting [8]), 31% (inactive) and 27% (inactive); in test [1] (at 50.0 µM) it was 35% (inactive) and 69.4% (inactive); in test [2] (setting [7]) it was -22% (inactive) and -12% (inactive); in test [2] (setting [8]), 40% (inactive) and 48% (inactive); in test [2] (at 50.0 µM), 13.3% (inactive) and 52% (inactive). Further, the growth inhibition in test [3] (setting [7]) was -5% (inactive) and -16% (inactive); in test [3] (setting [8]), 46% (inactive) and 41% (inactive); in test [3] (at 50.0 µM), 27.9% (inactive) and 69.6% (inactive); in test [4] (setting [7]), -8% (inactive) and 13% (inactive); in test [4] (setting [8]) it was 58% (inactive) and 52% (inactive); in test [4] (at 50.0 µM) it was 84.3% (active) and 54.4% (inactive). Further, the growth inhibition is -15% (inactive) and -16% (inactive) in test [5] (setting [7]); 51% (inactive) and 48% (inactive) in test [5] (setting [8]); 64.9% (inactive) and 39.2% (inactive) in test [5] (at 50.0 µM); -7% (inactive) and -39% (inactive) in test [6] (setting [7]); 56% (inactive) and 35% (inactive) in test [6] (setting [8]); 42.5% (inactive) and 54.9% (inactive) in test [6] (at 50.0 µM).

With `Oc1ccccc1C=Nc1ccccc1N=Cc1ccccc1O`, the growth inhibition in test [1] (setting [7]) is -16% (inactive) and -2% (inactive); in test [1] (setting [8]) it was 68% (inactive) and 96% (active); in test [1] (at 50.0 µM), 85% (active) and 81.4% (active); in test [2] (setting [7]), -34% (inactive) and -4% (inactive); in test [2] (setting [8]), 98% (active) and 85% (active); in test [2] (at 50.0 µM), 78.9% (active) and 89% (active). The growth inhibition in test [3] (setting [7]) is -12% (inactive) and -1% (inactive); in test [3] (setting [8]), 76% (active) and 91% (active); in test [3] (at 50.0 µM), 67.8% (inactive) and 91.3% (active); in test [4] (setting [7]) it was 7% (inactive) and -12% (inactive); in test [4] (setting [8]) it was 39% (inactive) and 95% (active); in test [4] (at 50.0 µM) it was 59.5% (inactive) and 8.6% (inactive). For the same compound, the growth inhibition in test [5] (setting [7]) was 14% (inactive) and -3% (inactive); in test [5] (setting [8]), 52% (inactive) and 86% (active); in test [5] (at 50.0 µM), 67% (inactive) and 87.2% (active); in test [6] (setting [7]), -17% (inactive) and -4% (inactive); in test [6] (setting [8]), 98% (active) and 97% (active); in test [6] (at 50.0 µM), 76.3% (active) and 93% (active).

Take `Clc1ccc2c(c1)[nH]c1c2nc2ccccn21`: the growth inhibition in test [1] (setting [7]) is 21% (inactive); in test [1] (setting [8]) it was 95% (active); in test [1] (at 50.0 µM) it was 62.9% (inactive) and 83.2% (active); in test [2] (setting [7]) it was 19% (inactive); in test [2] (setting [8]) it was 98% (active); in test [2] (at 50.0 µM), -11.3% (inactive) and 67.4% (inactive). Further, the growth inhibition was 50% (inactive) in test [3] (setting [7]); 95% (active) in test [3] (setting [8]); 19.4% (inactive) and 85.7% (active) in test [3] (at 50.0 µM); 47% (inactive) in test [4] (setting [7]); 95% (active) in test [4] (setting [8]); 25.2% (inactive) and 77.5% (active) in test [4] (at 50.0 µM). The growth inhibition was 36% (inactive) in test [5] (setting [7]); 97% (active) in test [5] (setting [8]); 15.2% (inactive) and 79.2% (active) in test [5] (at 50.0 µM); 11% (inactive) in test [6] (setting [7]); 98% (active) in test [6] (setting [8]); -14.4% (inactive) and 80.4% (active) in test [6] (at 50.0 µM).

In the case of `Oc1ccc(/C=N/NC(=S)NN2CCOCC2)nc1`, the growth inhibition in test [1] (setting [7]) was 38% (inactive); in test [1] (setting [8]), 96% (active); in test [1] (at 50.0 µM), 87% (active); in test [2] (setting [7]) it was 36% (inactive); in test [2] (setting [8]) it was 95% (active); in test [2] (at 50.0 µM), 90.1% (active). Moreover, the growth inhibition in test [3] (setting [7]) is 42% (inactive); in test [3] (setting [8]) it was 95% (active); in test [3] (at 50.0 µM), 89% (active); in test [4] (setting [7]), 20% (inactive); in test [4] (setting [8]) it was 91% (active); in test [4] (at 50.0 µM) it was 80.8% (active). Also, the growth inhibition in test [5] (setting [7]) is 46% (inactive); in test [5] (setting [8]), 93% (active); in test [5] (at 50.0 µM) it was 88.5% (active); in test [6] (setting [7]), 42% (inactive); in test [6] (setting [8]) it was 95% (active); in test [6] (at 50.0 µM), 87.8% (active).

As to `c1ccc2c(c1)[nH]c1c(N3CCOCC3)nnc(N3CCOCC3)c12`, the growth inhibition in test [1] (setting [7]) was 2% (inactive); in test [1] (setting [8]) it was 1% (inactive); in test [1] (at 50.0 µM), 35.5% (inactive); in test [2] (setting [7]), -5% (inactive); in test [2] (setting [8]), 3% (inactive); in test [2] (at 50.0 µM), 44% (inactive). Moreover, the growth inhibition was -2% (inactive) in test [3] (setting [7]); 0% (inactive) in test [3] (setting [8]); 77.8% (active) in test [3] (at 50.0 µM); -2% (inactive) in test [4] (setting [7]); -5% (inactive) in test [4] (setting [8]); 35.3% (inactive) in test [4] (at 50.0 µM). In addition, the growth inhibition was 0% (inactive) in test [5] (setting [7]); -1% (inactive) in test [5] (setting [8]); 47.1% (inactive) in test [5] (at 50.0 µM); -6% (inactive) in test [6] (setting [7]); -6% (inactive) in test [6] (setting [8]); 83% (active) in test [6] (at 50.0 µM).

Regarding `CC(=O)[O-].[O-]c1c(Cl)cc(Cl)cc1/C=N/Nc1ccccn1.[Zn+2]`, the growth inhibition in test [1] (setting [7]) was 5% (inactive); in test [1] (setting [8]), 93% (active); in test [1] (at 50.0 µM), 96.5% (active); in test [2] (setting [7]) it was 16% (inactive); in test [2] (setting [8]) it was 96% (active); in test [2] (at 50.0 µM), 87.8% (active). Besides, the growth inhibition is 4% (inactive) in test [3] (setting [7]); 96% (active) in test [3] (setting [8]); 98.1% (active) in test [3] (at 50.0 µM); -1% (inactive) in test [4] (setting [7]); 93% (active) in test [4] (setting [8]); 95.5% (active) in test [4] (at 50.0 µM). In addition, the growth inhibition in test [5] (setting [7]) was -4% (inactive); in test [5] (setting [8]), 96% (active); in test [5] (at 50.0 µM) it was 37.2% (inactive); in test [6] (setting [7]), 3% (inactive); in test [6] (setting [8]), 93% (active); in test [6] (at 50.0 µM), 97% (active).
